Assay results: PubChem BioAssay (NCI)
About 83,000 compounds went through this panel and 20% of them were active in at least one assay; those are over-represented in the sample as a whole.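 Single-concentration screen, 48 h exposure, 96-well plates. Endpoint: percent growth. Below 10 = active.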 A number with no mark means an inactive call. Activity calls are given as the source filed them.

Tests used:
Test in all cases: NCI-60 one-dose screen, 48 h (100 = growth as untreated, 0 = no growth, -100 = all killed)
Settings in all cases: 10 µM unless noted
T-47D breast = system: T-47D breast
BT-549 breast = system: BT-549 breast
MDA-MB-435 melanoma = system: MDA-MB-435 melanoma
MCF7 breast = system: MCF7 breast
HCT-116 colon = system: HCT-116 colon
HCC-2998 colon = system: HCC-2998 colon
KM12 colon = system: KM12 colon
SW-620 colon = system: SW-620 colon

Row | Compound | growth (T-47D breast) | growth (BT-549 breast) | growth (MDA-MB-435 melanoma) | growth (MCF7 breast) | growth (HCT-116 colon) | growth (HCC-2998 colon) | growth (KM12 colon) | growth (SW-620 colon)
1 | Clc1ccc(CN2COc3c(ccc4cccnc34)C2)cc1Cl | 5.72% (active) | 8.99% (active) | 12.8% | 12.6% | -39.1% (active) | -25.4% (active) | 7.75% (active) | –
2 | COc1ccc2c(c1)nnn1c3ncccc3c(N=O)c21 | -0.214% (active) | -11.7% (active) | -5.59% (active) | -58.7% (active) | -86% (active) | 12.6% | 5.81% (active) | –
3 | Nc1ncc(-c2ccc3ncnc(Nc4ccc(F)c(Cl)c4)c3c2)cn1 | 26% | 22.5% | 84% | 27.1% | 21% | 83.9% | 66.1% | –
4 | COc1ccccc1C(OC(C)=O)OC(C)=O | 95.3% | 102% | 104% | 90.9% | 95.7% | 105% | 105% | –
5 | COc1ccc(-c2nnc(NC(=O)CN3CCN(c4cc5c(cc4F)c(=O)c(C(=O)O)cn5C4CC4)CC3)s2)cc1OC | 101% | 105% | 103% | 106% | 103% | 99.6% | 98.2% | –
6 | Nc1nc2ccc(CNc3ccc(C(=O)NC(CC(=O)O)C(=O)O)cc3)cc2c(=O)[nH]1 (stereo not drawn) | 84.7% | 74.3% | 40.4% | 27.2% | 16.8% | 45.1% | 29.8% | –
7 | O=S(=O)(O)c1ccc(F)cc1 | 98.7% | 101% | 108% | 97.8% | 99% | 105% | 101% | –
8 | COc1cc2c(cc1OCCCCC(=O)Nc1ccc(-c3nc4ccccc4s3)cc1)N=C[C@@H]1CCCN1C2=O | 14.7% | -76.4% (active) | -70.8% (active) | 1.14% (active) | 5.56% (active) | -62% (active) | -58.7% (active) | –
9 | CCn1c(SCC(=O)c2ccc(Br)cc2)nnc1-c1cc2c([nH]c3ccccc32)c(-c2cccc(O)c2)n1 | 29.4% | – | 31.3% | 40.5% | 70.1% | 98.4% | 66.5% | 94.1%
10 | CN(C)c1ccc(/C=N/N=C(N)N)cc1 | 81.9% | 93.3% | -13.9% (active) | 31.9% | 52.8% | 68.2% | 42.6% | –
11 | Cc1cc(NC(=O)c2cccc(C(F)(F)F)c2)ccc1-n1ccc2c(NC(=O)c3ccccc3)nccc21 | 78.8% | 88.7% | 105% | 103% | 83.5% | 115% | 100% | –
12 | CC(C)(C)NC(C1=CC(C)(C)c2ccccc2C1=O)c1ccccc1 (stereo not drawn) | -71.8% (active) | -32.9% (active) | -25.4% (active) | -63.6% (active) | -99.5% (active) | -31.3% (active) | -29.2% (active) | –
13 | COc1ccc(CCNC=O)cc1OC | 99.7% | 96.1% | 103% | 94.1% | 100% | 104% | 102% | –
14 | COc1ccc(-c2nnc(SCC(=O)Nc3ccc(C(=O)/C=C/c4ccc(Cl)cc4)cc3)o2)cc1OC | 90.1% | 57.3% | 81.1% | 57.5% | 75.6% | 96% | 97.9% | –
15 | S=c1ssnc1-c1ccccn1 | 27.1% | 49.5% | 36% | 27.4% | 6.31% (active) | 50.8% | 32.8% | –
16 | Nc1ncnc2c1ccn2-c1cccc(NC(=O)c2cccc(C(F)(F)F)c2)c1 | 59.2% | 89.9% | 59% | 58.6% | 68.5% | 98.6% | 54% | –
17 | CCCCNc1cc(C(=O)O)cc(S(N)(=O)=O)c1Oc1ccccc1 | 103% | 104% | 99.3% | 111% | 110% | 103% | 107% | –

Row | Compound | growth (T-47D breast) | growth (BT-549 breast) | growth (MDA-MB-435 melanoma) | growth (MCF7 breast) | growth (HCT-116 colon) | growth (HCC-2998 colon) | growth (KM12 colon) | growth (SW-620 colon)
18 | O=C(Nc1ccc(F)cc1)Nc1ccc(Br)c(C(F)(F)F)c1 | -4.72% (active) | 15.5% | 6.46% (active) | 1.94% (active) | 4.58% (active) | 11.8% | 13.8% | –
19 | Nc1nccc2c1ccn2-c1cccc(NC(=O)c2ccc(N3CCOCC3)c(C(F)(F)F)c2)c1 | 45.7% | -5.74% (active) | 2.02% (active) | 16% | 7.23% (active) | 23.9% | -14.5% (active) | –
20 | COc1ccc2c(c1)C(=O)/C(=C/c1cccc(OCC(=O)c3ccccc3)c1)O2 | -31.7% (active) | -15.9% (active) | 38% | 32% | 0.433% (active) | -71.2% (active) | 71.7% | –
21 | CN1CCN(C(=O)/C=C/c2ccc([N+](=O)[O-])o2)CC1 | 110% | 105% | 72.7% | 68.7% | 81.6% | 103% | 83.9% | –
22 | O=C(Nc1ccc(-n2ccc3c(NC(=O)c4ccccc4)ncnc32)cc1)Nc1ccc(Cl)c(C(F)(F)F)c1 | 12% | 56% | 7.71% (active) | -51.3% (active) | -77.6% (active) | 30.8% | -25.4% (active) | –
23 | CCCc1nn2c(CCC(=O)c3nc4ccc([N+](=O)[O-])cc4[nH]3)nnc2s1 | 102% | 111% | 103% | – | – | 100% | 104% | 97.6%
24 | O=C(CNc1cccnc1)Nc1ccc(C(=O)/C=C/c2ccc(Cl)cc2)cc1 | 89.9% | 89.7% | 68.5% | – | – | 86.2% | 69.3% | –
25 | O=C(O)c1cc2ccccc2cc1Nc1ccccc1 | 89.3% | 113% | 103% | 76.2% | 89.7% | 99.1% | 109% | –
26 | CN1CCN(CC(O)COc2c(Br)c(Br)c(Br)c3c2OC(C)(C)C3)CC1 (stereo not drawn) | 81.3% | 78.4% | 18.7% | 59.5% | 20.7% | 12.4% | 57.2% | –
27 | COc1ccc(C(=O)NC(=O)Nc2ccc3c(c2)NC(=O)/C3=C\c2[nH]c(C)c(C(=O)O)c2C)c(F)c1 | 58.5% | 21.7% | 66.4% | 74.8% | 59.6% | 46.6% | 26.3% | –
28 | NC(CSC(c1ccccc1)(c1ccccc1)c1ccc(F)cc1)C(=O)O (stereo not drawn) | 30.4% | 28.7% | -47.1% (active) | 11.7% | -7.69% (active) | 4.55% (active) | 5.24% (active) | –
29 | COc1cccc(C2CC(c3cc(OC)c(OC)c(OC)c3)=NN2)c1 (stereo not drawn) | 78.7% | 93.6% | 11.9% | 51.5% | 66.5% | 83.2% | 54.7% | –
30 | Nc1ncnc2c1c(-c1ccc(Oc3ccccc3)cc1)nn2C[C@H]1SSC[C@@H]1O | -20.3% (active) | 78.1% | -92.9% (active) | 14.5% | 13% | 72.1% | 32.6% | –
31 | O=C(Nc1ccc(-n2cc(-c3ccncc3)c(-c3ccc(O)c(Cl)c3)n2)cc1)Nc1ccc(Cl)c(C(F)(F)F)c1 | 29.2% | -19.4% (active) | -0.731% (active) | 15% | 6.73% (active) | 22% | 6.77% (active) | –
32 | COc1ccc(C[C@H](N)C(=O)N[C@@H]2[C@@H](CO)OC(n3cnc4c(N(C)C)ncnc43)[C@@H]2O)cc1 (stereo partly drawn) | -8.69% (active) | -72.1% (active) | -85.4% (active) | -7.03% (active) | -84.6% (active) | -94.6% (active) | -85.2% (active) | –
33 | O=C(Nc1ccccc1Cl)c1c[nH]c(=O)c(-c2ccc(N3CCCOC4(CC4)C3)cc2)c1 | 31.5% | 56.3% | 56.4% | 40% | 42.4% | 67.5% | 74.3% | –
